Measured values as given in PubChem BioAssay AID1159580 (chemical genetic matrix, 2015).
Values joined by “and” are separate entries in the source; they are usually repeats but may differ in a detail not shown here. Equal entries are not always repeated. Among all 5,500 compounds or so, about 2,000 (36%) were called active. Another 18% or so got no clear call; they are omitted. Cut-off read from the data, not from the text of the source: active = normalized growth mostly below about 0.91 (no sharp cut-off); inconclusive = no clear call, values can overlap the other calls; inactive = mostly above about 0.92. The list shows a part of the results.

Experiment: chemical genetic growth profiling, strain panel (AID 1159580);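 note: tested at 20 µM; growth read once vehicle control cultures reached saturation at 30 °C; 1 = growth at the plate median or of vehicle wells; lower values mean less growth of the strain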
Settings: growth OD

Measured: normalized growth

CN1C(=O)CCS(=O)(=O)C1c1ccc(Cl)cc1 (stereo unspecified)
inactive: S. cerevisiae deletion strains, locus YJR075W, strain HOC1, stronger effect = lower value 1.04 and 1.02 | S. cerevisiae deletion strains, locus YKL009W, strain mrt4, stronger effect = lower value 1.03 | S. cerevisiae deletion strains, locus YKL068W, stronger effect = lower value 1.01 | S. cerevisiae deletion strains, locus YKL085W, strain MDH1 (second series), stronger effect = lower value 1.01 | S. cerevisiae deletion strains, locus YKL085W, strain MDH1, stronger effect = lower value 1.01 | S. cerevisiae deletion strains, locus YKL160W, strain elf1, stronger effect = lower value 1.02 | S. cerevisiae deletion strains, locus YKL190W, strain CNB1, stronger effect = lower value 1.01 | S. cerevisiae deletion strains, locus YKR001C, strain vps1, stronger effect = lower value 1.01 | S. cerevisiae deletion strains, locus YKR026C, strain gcn3, stronger effect = lower value 0.976 | S. cerevisiae deletion strains, locus YKR091W, strain srl3, stronger effect = lower value 0.984 | S. cerevisiae deletion strains, locus YLL001W, strain dnm1, stronger effect = lower value 0.979 | S. cerevisiae deletion strains, locus YLL026W, stronger effect = lower value 0.999 | S. cerevisiae deletion strains, locus YLL041C, strain sdh2, stronger effect = lower value 0.984 | S. cerevisiae deletion strains, locus YLR027C, strain aat2, stronger effect = lower value 0.998 | S. cerevisiae deletion strains, locus YLR039C, strain RIC1, stronger effect = lower value 1.04 | S. cerevisiae deletion strains, locus YLR058C, strain SHM2, stronger effect = lower value 1.01 | S. cerevisiae deletion strains, locus YLR102C, strain apc9, stronger effect = lower value 1.01 | S. cerevisiae deletion strains, locus YLR113W, strain HOG1, stronger effect = lower value 0.99 | S. cerevisiae deletion strains, locus YLR221C, strain rsa3, stronger effect = lower value 0.978 | S. cerevisiae deletion strains, locus YLR258W, strain gsy2, stronger effect = lower value 0.988 | S. cerevisiae deletion strains, locus YLR262C, strain YPT6 (second series), stronger effect = lower value 0.987 | S. cerevisiae deletion strains, locus YLR262C, strain YPT6, stronger effect = lower value 1.06 | S. cerevisiae deletion strains, locus YLR268W, strain sec22, stronger effect = lower value 1.06 | S. cerevisiae deletion strains, locus YLR320W, strain mms22, stronger effect = lower value 0.939 | S. cerevisiae deletion strains, locus YLR330W, strain CHS5, stronger effect = lower value 1.01 | S. cerevisiae deletion strains, locus YLR342W, strain FKS1 (second series), stronger effect = lower value 1.01 | S. cerevisiae deletion strains, locus YLR342W, strain FKS1, stronger effect = lower value 1.01 | S. cerevisiae deletion strains, locus YLR357W, strain rsc2, stronger effect = lower value 0.954 | S. cerevisiae deletion strains, locus YLR370C, strain arc18, stronger effect = lower value 0.991 | S. cerevisiae deletion strains, locus YLR371W, strain rom2, stronger effect = lower value 1.02 | S. cerevisiae deletion strains, locus YLR384C, strain iki3, stronger effect = lower value 0.996 | S. cerevisiae deletion strains, locus YLR418C, strain cdc73, stronger effect = lower value 1.02 | S. cerevisiae deletion strains, locus YML016C, strain PPZ1, stronger effect = lower value 1.01 | S. cerevisiae deletion strains, locus YML032C, strain rad52, stronger effect = lower value 1.04 | S. cerevisiae deletion strains, locus YML120C, strain ndi1, stronger effect = lower value 0.948 | S. cerevisiae deletion strains, locus YML124C, strain tub3, stronger effect = lower value 1.01 | S. cerevisiae deletion strains, locus YMR058W, strain fet3, stronger effect = lower value 0.979 | S. cerevisiae deletion strains, locus YMR078C, strain ctf18, stronger effect = lower value 1.02 | S. cerevisiae deletion strains, locus YMR125W, strain sto1, stronger effect = lower value 0.982 | S. cerevisiae deletion strains, locus YMR129W, stronger effect = lower value 0.974 | S. cerevisiae deletion strains, locus YMR205C, strain PFK2, stronger effect = lower value 0.947 | S. cerevisiae deletion strains, locus YMR223W, strain ubp8, stronger effect = lower value 1 | S. cerevisiae deletion strains, locus YMR231W, strain pep5, stronger effect = lower value 0.987 | S. cerevisiae deletion strains, locus YMR263W, strain SAP30, stronger effect = lower value 1.02 and 0.996 | S. cerevisiae deletion strains, locus YMR307W, strain GAS1, stronger effect = lower value 1 and 0.99 | S. cerevisiae deletion strains, locus YNL067W, strain RPL9B, stronger effect = lower value 1.03 | S. cerevisiae deletion strains, locus YNL071W, strain lat1, stronger effect = lower value 0.979 | S. cerevisiae deletion strains, locus YNL128W, strain TEP1, stronger effect = lower value 1.03 | S. cerevisiae deletion strains, locus YNL153C, strain GIM3, stronger effect = lower value 1.02 and 0.995 | S. cerevisiae deletion strains, locus YNL175C, strain NOP13, stronger effect = lower value 1.01 | S. cerevisiae deletion strains, locus YNL183C, strain NPR1, stronger effect = lower value 0.883 | S. cerevisiae deletion strains, locus YNL197C, strain WHI3, stronger effect = lower value 1 | S. cerevisiae deletion strains, locus YNL209W, strain ssb2, stronger effect = lower value 0.984 | S. cerevisiae deletion strains, locus YNL224C, strain SQS1, stronger effect = lower value 1 | S. cerevisiae deletion strains, locus YNL233W, strain BNI4, stronger effect = lower value 1.02 | S. cerevisiae deletion strains, locus YNL248C, strain rpa49, stronger effect = lower value 1.03 | S. cerevisiae deletion strains, locus YNL250W, strain rad50, stronger effect = lower value 1.01 | S. cerevisiae deletion strains, locus YNL271C, strain bni1, stronger effect = lower value 1.02 | S. cerevisiae deletion strains, locus YNL298W, strain CLA4, stronger effect = lower value 1.02 | S. cerevisiae deletion strains, locus YNL307C, strain MCK1, stronger effect = lower value 1.01 | S. cerevisiae deletion strains, locus YNL322C, strain KRE1 (second series), stronger effect = lower value 1 | S. cerevisiae deletion strains, locus YNL322C, strain KRE1, stronger effect = lower value 1.01 | S. cerevisiae deletion strains, locus YNR049C, strain mso1, stronger effect = lower value 0.992 | S. cerevisiae deletion strains, locus YNR052C, strain pop2, stronger effect = lower value 1.02 | S. cerevisiae deletion strains, locus YOL006C, strain TOP1, stronger effect = lower value 1.1 | S. cerevisiae deletion strains, locus YOL012C, strain htz1 0.9 | S. cerevisiae deletion strains, locus YOL147C, strain pex11, stronger effect = lower value 1.01 | S. cerevisiae deletion strains, locus YOR001W, strain rrp6, stronger effect = lower value 0.94 | S. cerevisiae deletion strains, locus YOR061W, strain CKA2, stronger effect = lower value 1.01 | S. cerevisiae deletion strains, locus YOR069W, strain VPS5, stronger effect = lower value 1.01 | S. cerevisiae deletion strains, locus YOR070C, strain gyp1, stronger effect = lower value 0.993 | S. cerevisiae deletion strains, locus YOR080W, strain dia2, stronger effect = lower value 0.982 | S. cerevisiae deletion strains, locus YOR083W, strain WHI5 (second series), stronger effect = lower value 1.03 | S. cerevisiae deletion strains, locus YOR083W, strain WHI5, stronger effect = lower value 0.994 | S. cerevisiae deletion strains, locus YOR106W, strain vam3, stronger effect = lower value 1.02 | S. cerevisiae deletion strains, locus YOR136W, strain idh2, stronger effect = lower value 1.01 | S. cerevisiae deletion strains, locus YOR144C, strain elg1, stronger effect = lower value 1.01 | S. cerevisiae deletion strains, locus YOR184W, strain ser1, stronger effect = lower value 1.01 | S. cerevisiae deletion strains, locus YOR231W, strain MKK1, stronger effect = lower value 0.996 | S. cerevisiae deletion strains, locus YOR265W, strain rbl2, stronger effect = lower value 0.982 | S. cerevisiae deletion strains, locus YOR270C, strain vph1, stronger effect = lower value 0.992 | S. cerevisiae deletion strains, locus YOR290C, strain snf2, stronger effect = lower value 1.01 | S. cerevisiae deletion strains, locus YOR316C, strain cot1, stronger effect = lower value 1.01 | S. cerevisiae deletion strains, locus YPL051W, strain arl3, stronger effect = lower value 1.03 | S. cerevisiae deletion strains, locus YPL055C, strain LGE1, stronger effect = lower value 1.05 and 1.03 | S. cerevisiae deletion strains, locus YPL078C, strain atp4, stronger effect = lower value 1.01 | S. cerevisiae deletion strains, locus YPL106C, strain sse1, stronger effect = lower value 0.952 | S. cerevisiae deletion strains, locus YPL240C, strain hsp82, stronger effect = lower value 0.981 | S. cerevisiae deletion strains, locus YPL241C, strain CIN2, stronger effect = lower value 1 and 1.01 | S. cerevisiae deletion strains, locus YPL256C, strain CLN2, stronger effect = lower value 0.956 | S. cerevisiae deletion strains, locus YPR119W, strain clb2, stronger effect = lower value 1.02 | S. cerevisiae deletion strains, locus YPR141C, strain kar3, stronger effect = lower value 1.01 | S. cerevisiae deletion strains, locus YPR163C, strain tif3, stronger effect = lower value 1.02 | S. cerevisiae deletion strains, locus YPR167C, strain met16, stronger effect = lower value 1.01 | S. cerevisiae deletion strains, strain wtn01, stronger effect = lower value 1.03 | S. cerevisiae strains, strain wild type, stronger effect = lower value 1.02
